The results in this text go back to PubChem BioAssay (NCI).

Some test systems named below: DU-145 prostate; K-562 leukemia; MALME-3M melanoma; MDA-MB-231 breast; RXF 393 renal; SF-268 CNS; SF-295 CNS; SF-539 CNS; UACC-257 melanoma; M14 melanoma; HCT-15 colon; HT29 colon; SNB-75 CNS; SNB-19 CNS; U251 CNS; PC-3 prostate; SK-MEL-5 melanoma; UACC-62 melanoma; LOX IMVI melanoma; SK-MEL-28 melanoma.
Holding throughout (experiment): NCI-60 one-dose screen, 48 h (100 = growth as untreated, 0 = no growth, -100 = all killed)
Common to all, as to conditions: 10 µM unless noted

This is part of a sample that, as a whole, favours compounds with a hit. Of some 83,000 tested, about 20% had one in any assay.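 96-well plates, one dose, 48 hours. Percent growth reported; active if below 10.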 A number with no mark means an inactive call. Active and inactive are the calls of the source.

`COc1ccc2c(c1)c(-c1noc(C(=O)c3cn(C)c4ccc(Br)cc34)n1)cn2C`: the growth is 113% in the assay on DU-145 prostate; 88% in the assay on K-562 leukemia; 93.9% in the assay with MALME-3M melanoma; 103% in the assay with MDA-MB-231 breast; 114% with RXF 393 renal; 99.2% in the assay on SF-268 CNS. For the same molecule, the growth was 117% in the assay on SF-295 CNS; 101% with SF-539 CNS; 92.7% in the assay with UACC-257 melanoma; 97% with M14 melanoma; 113% in the assay with HCT-15 colon; 92.5% with HT29 colon. In addition, the growth in the assay on SNB-75 CNS was 101%; with SNB-19 CNS it was 102%; in the assay on U251 CNS, 101%; with PC-3 prostate it was 95.3%; in the assay on SK-MEL-5 melanoma it was 100%; in the assay with UACC-62 melanoma, 93%. For the same molecule, the results for the growth in the assay on LOX IMVI melanoma and in the assay on SK-MEL-28 melanoma were 96.8% and 117%, respectively.

With `C=CCn1c(SCC(=O)Nc2ccc(C(=O)/C=C/c3ccc(Cl)cc3)cc2)nnc1-c1cc(-c2ccc(S(N)(=O)=O)cc2)nc2ccccc12`, the growth in the assay on DU-145 prostate was 104%; with K-562 leukemia, 71.1%; in the assay on MALME-3M melanoma, 93.3%; in the assay on MDA-MB-231 breast, 90%; in the assay on RXF 393 renal, 80.2%; with SF-268 CNS, 74.8%. The growth was 97.5% in the assay with SF-295 CNS; 87% in the assay on SF-539 CNS; 99.8% in the assay with UACC-257 melanoma; 92.2% in the assay with M14 melanoma; 96.5% in the assay with HCT-15 colon; 97.4% with HT29 colon. The growth with SNB-75 CNS is 56%; in the assay with SNB-19 CNS it was 81.4%; in the assay with U251 CNS, 71.2%; in the assay with PC-3 prostate it was 71.8%; in the assay on SK-MEL-5 melanoma, 76.8%; in the assay on UACC-62 melanoma, 71.9%. Further, the values for the growth in the assay on LOX IMVI melanoma and in the assay with SK-MEL-28 melanoma were 92.3% and 92.1%, respectively.

Regarding `CCCCC(=O)Nc1ncc(Cc2ccc(Cl)cc2)s1`, the growth was 89% with DU-145 prostate; 37.5% in the assay with K-562 leukemia; 81.3% in the assay with MALME-3M melanoma; 62.3% in the assay on MDA-MB-231 breast; 56.4% in the assay on RXF 393 renal; 79.6% with SF-268 CNS. Also, the growth in the assay with SF-295 CNS is 74.6%; in the assay with SF-539 CNS, 73.5%; with UACC-257 melanoma, 80.7%; in the assay on M14 melanoma it was 61.1%; with HCT-15 colon it was 40.3%; in the assay with HT29 colon, 28.6%. The growth with SNB-75 CNS is 46.5%; in the assay on SNB-19 CNS it was 77.2%; in the assay with U251 CNS, 65.6%; in the assay with PC-3 prostate, 80.9%; in the assay on SK-MEL-5 melanoma, 80.3%; with UACC-62 melanoma, 49.6%. Moreover, the growth in the assay on LOX IMVI melanoma was 64.8%; in the assay on SK-MEL-28 melanoma, 74.2%.

For `Cn1c(-c2ccc(Br)cc2)c(O)c(=O)c2c(F)cccc21`, the growth in the assay with DU-145 prostate is 54.4%; in the assay on K-562 leukemia, 100%; in the assay with MALME-3M melanoma, 55.2%; in the assay with MDA-MB-231 breast, 54.5%; in the assay on RXF 393 renal, 66.1%; with SF-268 CNS, 47%. The growth in the assay with SF-295 CNS was 48.4%; in the assay on SF-539 CNS, 57.4%; in the assay with UACC-257 melanoma it was 71.4%; in the assay with M14 melanoma, 50.6%; with HCT-15 colon, 23.9%; in the assay on HT29 colon, 36.6%. For the same molecule, the growth with SNB-75 CNS was 92.2%; in the assay on SNB-19 CNS, 52.8%; in the assay with U251 CNS, 34.3%; with PC-3 prostate, 105%; in the assay on SK-MEL-5 melanoma, 54.2%; in the assay with UACC-62 melanoma, 37.6%. The results for the growth in the assay with LOX IMVI melanoma and in the assay with SK-MEL-28 melanoma were 40.2% and 67.2%, respectively.

On to `OB(O)c1cccc(-c2nc3ccc4[nH]ncc4c3c3c2CCCC3)c1`, for which the growth is 50.3% in the assay with DU-145 prostate; 52.6% in the assay with K-562 leukemia; 120% in the assay with MALME-3M melanoma; 26.1% with MDA-MB-231 breast; 13.6% in the assay with RXF 393 renal; 37.9% in the assay with SF-268 CNS. For the same molecule, the growth in the assay with SF-295 CNS is 71.6%; in the assay with SF-539 CNS it was 20.9%; in the assay with UACC-257 melanoma it was 103%; in the assay with M14 melanoma, 64.8%; with HCT-15 colon it was 37.6%; in the assay on HT29 colon, 48.1%. Besides, the growth in the assay on SNB-75 CNS was -30.6% (active); with SNB-19 CNS, 78.4%; with U251 CNS, 56.7%; with PC-3 prostate it was 53.9%; with SK-MEL-5 melanoma it was 68.1%; in the assay on UACC-62 melanoma, 35.5%. For the same molecule, the growth in the assay on LOX IMVI melanoma was 35.6%; in the assay on SK-MEL-28 melanoma, 91.9%.

Turning to `O=C1Nc2ccccc2/C1=C\c1nc(-c2ccccc2)n2ccccc12`, the growth is 86.4% in the assay with DU-145 prostate; 77.2% in the assay on K-562 leukemia; 119% in the assay on MALME-3M melanoma; 60.6% in the assay with MDA-MB-231 breast; 78% with RXF 393 renal; 93.9% in the assay on SF-268 CNS. For the same molecule, the growth with SF-295 CNS was 97.6%; with SF-539 CNS it was 101%; with UACC-257 melanoma, 124%; with M14 melanoma, 79.8%; in the assay with HCT-15 colon, 80.2%; in the assay on HT29 colon, 91.6%. Also, the growth is 79.6% with SNB-75 CNS; 103% with SNB-19 CNS; 89.6% with U251 CNS; 87.4% with PC-3 prostate; 89.7% in the assay with SK-MEL-5 melanoma; 78.3% in the assay on UACC-62 melanoma. The growth with LOX IMVI melanoma was 84.6%; with SK-MEL-28 melanoma it was 113%.

As to `N=C(N)c1ccc(-c2ccc(-c3cc(Cl)cc(Cl)c3)o2)o1`, the growth in the assay with DU-145 prostate is -87.7% (active); in the assay with K-562 leukemia, -59.7% (active); in the assay with MALME-3M melanoma, -89.6% (active); with MDA-MB-231 breast, -68.2% (active); in the assay with RXF 393 renal, -88.8% (active); in the assay with SF-268 CNS it was -56.4% (active). In addition, the growth is -83.5% (active) in the assay with SF-295 CNS; -85% (active) with SF-539 CNS; -73% (active) in the assay with UACC-257 melanoma; -54.1% (active) with M14 melanoma; -89.3% (active) in the assay with HCT-15 colon; -81.1% (active) with HT29 colon. The growth is -68.9% (active) in the assay on SNB-75 CNS; -64.9% (active) in the assay with SNB-19 CNS; -89.9% (active) in the assay on U251 CNS; -25.8% (active) in the assay with PC-3 prostate; 16.2% in the assay with SK-MEL-5 melanoma; -81% (active) with UACC-62 melanoma. Further, the results for the growth in the assay on LOX IMVI melanoma and in the assay on SK-MEL-28 melanoma were -83.6% (active) and -80.2% (active), respectively.

On to `O=C(/C=C/c1cccs1)c1ccc(Cl)nc1`, for which the growth in the assay with DU-145 prostate is 106%; in the assay with K-562 leukemia it was 97.1%; in the assay on MALME-3M melanoma, 95.7%; in the assay on MDA-MB-231 breast it was 116%; in the assay with RXF 393 renal it was 119%; in the assay with SF-268 CNS it was 102%. In addition, the growth in the assay with SF-295 CNS is 101%; with SF-539 CNS, 101%; in the assay on UACC-257 melanoma, 100%; with M14 melanoma, 101%; in the assay on HCT-15 colon, 100%; with HT29 colon, 101%. Further, the growth was 95.2% with SNB-75 CNS; 102% in the assay on SNB-19 CNS; 99.9% in the assay on U251 CNS; 104% in the assay with PC-3 prostate; 104% in the assay on SK-MEL-5 melanoma; 97.2% with UACC-62 melanoma. For the same molecule, the growth is 102% in the assay on LOX IMVI melanoma and 105% in the assay with SK-MEL-28 melanoma.
